Screens from PubChem BioAssay.
HTT aggregate: qHTS Multiplex Assay to Identify Dual Action Probes in a Cell Model of Huntington: Aggregate Formation (GFP) | Potency, µM (doses to about 46.1 µM), inactives show at the top dose activity change, negative = inhibition, usual class: inhibitors | PC12 HttQ103-GFP aggregates, Acumen cytometry, 40 h | 220,000 compounds, 1.1% hits; further: potency means the concentration at half of the fitted maximal effect; on the % scale 0 is the no-effect control and ±100 the full control effect; nearly all actives have a fitted effect of over 60% in size
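Compounds (qHTS titration) were added to PC12 cells expressing an ecdysone-driven HTT exon 1 Q103–GFP fusion after induction with 100 nM tebufenozide. Aggregate formation was measured as GFP objects in cell lysates.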
Coupling enz: qHTS Assay for Inhibitors of Fructose-1,6-bisphosphate Aldolase from Giardia Lamblia: Coupling assay counterscreen; 290,000 compounds, 0.67% hits; coupling enzyme system counterscreen, AmpLite Red fluorescence; activity change, negative = inhibition, % at 58.2 µM, hits read low; AID 2472, 2010; in the data active means activity change below about -30%; further: on the % scale 0 is the no-effect control and ±100 the full control effect
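Compounds tested against the coupling enzymes alone at 57.5 uM final; readout was AmpLite Red fluorescence (525/598 nm) after 20 min at RT.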
TR SRC2 fluor cs: Total Fluorescence Counterscreen for Inhibitors of the Interaction of Thyroid Hormone Receptor and Steroid Receptor Coregulator 2; TRb/SRC2 Texas Red total fluorescence interference; Potency, µM (top dose mostly 106 µM), for the others: at the top dose fluorescence change, negative = quenching; 280,000 compounds, 0.29% hits; AID 1479, 2009; active means well fitted curve in either direction with a large enough effect; inconclusive means small, poorly fitted or top-dose-only effect; further: potency means the concentration at half of the fitted maximal effect; on the % scale 0 is the no-effect control and ±100 the full control effect
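Human TRb ligand-binding domain at 0.6 uM with 20 nM Texas Red SRC2 peptide in Tris buffer containing 1 uM T3 and 5% DMSO, incubated with compound 5 h at ambient temperature. Total fluorescence (555/632 nm) calculated as parallel + 2 × perpendicular.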
TRb-SRC2 inh: qHTS for Inhibitors of the Interaction of Thyroid Hormone Receptor and Steroid Receptor Coregulator 2. Thyroid hormone receptor beta (Homo sapiens), P10828. TRbeta-SRC2 peptide binding, fluorescence polarization; receptor liganded with 1 µM T3. Potency, µM (top dose mostly 106 µM), without a hit: at the highest dose activity change, negative = inhibition, usual class: inhibitors. 280,000 compounds, 0.065% hits;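 further: potency means the concentration at half of the fitted maximal effect; plate controls were bound peptide for no effect and peptide without receptor for full effect; nearly all actives have a fitted effect of over 50% in size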
Target sequence (P10828 whole entry, looked up): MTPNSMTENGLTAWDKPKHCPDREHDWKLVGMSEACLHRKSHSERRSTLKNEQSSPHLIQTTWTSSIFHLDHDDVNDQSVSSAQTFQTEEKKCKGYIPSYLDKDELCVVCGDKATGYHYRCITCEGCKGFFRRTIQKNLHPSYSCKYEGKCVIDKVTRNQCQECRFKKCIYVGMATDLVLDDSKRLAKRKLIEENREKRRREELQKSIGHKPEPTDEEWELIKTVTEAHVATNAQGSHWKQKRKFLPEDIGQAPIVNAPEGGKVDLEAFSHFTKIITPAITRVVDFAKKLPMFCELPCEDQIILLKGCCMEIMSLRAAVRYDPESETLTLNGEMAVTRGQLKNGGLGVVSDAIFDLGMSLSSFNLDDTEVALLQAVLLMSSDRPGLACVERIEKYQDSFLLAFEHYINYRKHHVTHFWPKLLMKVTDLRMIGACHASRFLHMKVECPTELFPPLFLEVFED
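Polarization signal, normalized between peptide-alone and full complex controls, measured compound effects on T3-liganded human TRb LBD (0.6 uM) binding 20 nM Texas Red SRC2 peptide after 5 hr.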
HTT ATP protect: qHTS Multiplex Assay to Identify Dual Action Probes in a Cell Model of Huntington: Cytoprotection (ATP); PC12 HTT-Q103 induced, cytoprotection, ATP luminescence, 40 h; Potency, µM (doses to about 56.4 µM), for inactives: cytoprotection (ATP increase), actives largely listed as activators; 230,000 compounds, 0.14% hits; AID 1471, 2008; further: potency means the concentration at half of the fitted maximal effect; % of control where 0% means no effect; nearly all actives have a fitted effect of over 45% in size
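PC12 cells stably carrying ecdysone-inducible Htt exon 1 (Q103)–GFP were induced with 100 nM tebufenozide (final) alongside library compounds in a dose series. Cytoprotection was scored as retained ATP by ATPlite luminescence.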
JMJD2E inh: qHTS Assay for Inhibitors of Human Jumonji Domain Containing 2E (JMJD2E) | Lysine-specific demethylase 4E (Homo sapiens), B2RXH2 | JMJD2E catalytic domain, FDH-coupled NADH fluorescence (FDH is formaldehyde dehydrogenase) | Potency, µM (top dose mostly 57.1 µM), without a hit: at the top dose activity change, negative = inhibition, actives largely listed as inhibitors | 230,000 compounds, 1.6% hits | AID 2147, 2009; active means well fitted inhibition curve with a large enough effect, not every such curve was filed as active; inconclusive means small, poorly fitted or top-dose-only effect, or another doubt; inactive means no such curve, though single readings can be large or run the other way;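 further: potency means the concentration at half of the fitted maximal effect; 0% = wells with enzyme and -100% = buffer wells without enzyme; nearly all actives have a fitted effect of over 50% in size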
Target sequence (B2RXH2 1-337 limits assumed): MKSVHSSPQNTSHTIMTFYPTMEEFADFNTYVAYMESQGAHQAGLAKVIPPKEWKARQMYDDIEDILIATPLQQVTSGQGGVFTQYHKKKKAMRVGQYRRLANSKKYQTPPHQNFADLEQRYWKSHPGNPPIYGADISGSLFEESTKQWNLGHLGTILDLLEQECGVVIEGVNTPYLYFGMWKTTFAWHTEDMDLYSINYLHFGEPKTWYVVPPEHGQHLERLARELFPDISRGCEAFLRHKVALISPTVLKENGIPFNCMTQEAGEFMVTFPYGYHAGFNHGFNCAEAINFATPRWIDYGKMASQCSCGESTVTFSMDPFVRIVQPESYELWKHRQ
Active calls of the source: *; ? = inconclusive; · = no result shown; ! = a repeat was not active; [ ] = remark or other dose. A selection: hits, their analogues and other compounds. The true share with any hit is near 2%. Unless noted, the call rests on the fitted dose curve; in most records, active means well fitted curve in the direction sought with a large enough effect; inconclusive means small, poorly fitted or top-dose-only effect, or another doubt; inactive means no such curve, though single readings can be large; an effect the other way counts as inactive or inconclusive.

SMILES	HTT aggregate	Coupling enz	TR SRC2 fluor cs	TRb-SRC2 inh	HTT ATP protect	JMJD2E inh
O=C(Cc1csc2ccccc12)NCc1ccc(F)cc1	·	·	-1.7%	-1.6%	·	·
CCCN1C(=O)C2(c3ccccc31)c1c(oc3ccccc3c1=O)C(=O)N2CCO (centres undefined)	·	·	31.6µM*[quencher]	-12.3%[53 µM]	·	·
COc1ccc(CNC(=O)CCCc2nnc3n(CCC(C)C)c(=O)c4sccc4n23)cc1	·	·	-1.2%	-5.7%	·	·
CCCCCCCCCC(=O)N[C@@H](CN1CCOCC1)[C@@H](O)c1ccccc1	·	·	·	·	-15.5%[1.9 µM]	·
O=C(Cc1n[nH]c(=O)[nH]c1=O)N/N=C/c1ccccc1O	6.7%	3.0	-0.2%	0.5%	-8.0%	14.1µM*
N#C/C(=C\c1ccco1)C(=O)NCc1ccccc1	11.4%	0.7	-0.1%	8.5%	4.4%[10 µM]	-0.5%
COc1ccc(-n2nc(C(=O)N3CCCCC3)c3ccccc3c2=O)cc1	2.82µM*	-0.9	-1.2%	-9.0%	10.1%	-5.3%
CC[C@H](C)[C@H](NC(=O)CNC(=O)[C@H](C)NC(=O)[C@H](C)N)C(=O)NCC(=O)N[C@H](C(=O)N[C@@H](CC(C)C)C(=O)N[C@H](C(=O)N[C@H](C(=O)O)C(C)C)[C@@H](C)O)[C@@H](C)CC	·	0.1	-1.5%	-1.3%	·	·
O=C(Nc1ncc([N+](=O)[O-])s1)c1cccc([N+](=O)[O-])c1	9.7%[9.22 µM]	-41.0*	?	11.6%	-5.9%[10 µM]	6.3%
COc1cc(N/N=C(\C)c2ccc(O)c(C)c2)nc(-c2ccccc2)n1	16.0%[9.22 µM]	-3.3	-0.6%	3.0%	-6.3%[10 µM]	31.6µM*
O=Cc1ccc(-n2cccn2)cc1	8.7%	3.7	-2.2%	-8.4%	-38.3%	14.1µM*
COC(=O)c1ccc(COc2ccc3c(c2)CCC3)o1	-3.3%[9.22 µM]	-2.4	-2.3%	0.5%	-2.1%[10 µM]	-3.0%
N#C/C(=C\Nc1ccccc1O)c1nc2ccccc2o1	5.62µM*	-4.6	3.0%	0.3%	-26.7%[10 µM]	0.2%
COC(=O)/C(=N/Nc1ccccc1Cl)Sc1nnc(C(O)c2ccccc2)n1-c1ccccc1 (centres undefined)	-12.0%	12.0	35.5µM*[quencher]	-12.7%[53 µM]	8.2%[10 µM]	6.4%
Brc1ccccc1-c1nnc2sc(-c3ccc4c(c3)OCCO4)nn12	25.1µM*	2.3	-3.9%	-0.5%	-72.1%	?
O=C(CCl)Nc1cccc(-c2cnc3ccccc3n2)c1	25.1µM*	0.9	-5.7%	-3.6%	-68.9%	-8.4%
CN(C)CCCN(C(=O)c1ccc(N2C(=O)CCC2=O)cc1)c1nc2c(F)cccc2s1	-13.2%	0.9	1.7%	4.8%	15.4%	2.3%
CCCN1C(=O)C2(c3ccccc31)c1c(oc3ccc(F)cc3c1=O)C(=O)N2CCCOC(C)C (centres undefined)	·	·	3.55µM*[quencher]	?	·	·
CC(C)Cn1c([N+](=O)[O-])nc2c1c(=O)[nH]c(=O)n2C	-14.0%[9.22 µM]	-30.7*	-1.0%	-4.3%	-13.3%[10 µM]	?
Cc1cccc(N=Cc2c(O)cc(C)oc2=O)c1	12.7%	-1.3	10.5%	11.0%	·	?
N#Cc1ccccc1NC(=O)C(=O)NCC(c1cccnc1)N1CCc2ccccc21 (centres undefined)	·	·	5.5%	2.5%	·	·
COc1ccc(NC(=O)Cn2cc(C(=O)C3CCCCC3)c3ccccc32)cc1	·	·	3.9%	7.3%	·	·
O=[N+]([O-])c1cccc(NC(=S)NCCc2ccccc2)c1	3.5%	3.8	316µM*[quencher]	-18.6%[53 µM]	-16.6%[1.9 µM]	0.1%
CN(C)c1nc(N/N=C/c2ccccc2O)nc(Nc2ccc(F)cc2)n1	?	-9.2	-2.2%	6.2%	-125.3%	28.2µM*
O=C(O)C1CCCN1C(=O)Nc1ccccc1 (centres undefined)	1.12µM*	3.4	3.8%	-19.2%	0.7%[0.074 µM]	-1.0%
SMILES	HTT aggregate	Coupling enz	TR SRC2 fluor cs	TRb-SRC2 inh	HTT ATP protect	JMJD2E inh
CCOC(=O)C1(C)/C(=N/Nc2ccccc2OC)C(=O)C(=O)N1c1ccccc1 (centres undefined)	·	-6.6	-2.6%	-9.9%	·	25.1µM*
O=C(NCc1cccnc1)c1ccc(COc2ccc3c(c2)CCC3)o1	8.91µM*	-1.9	0.0%	-22.4%	6.3%[10 µM]	-0.5%
Cc1c(C(=O)N2CCCC2)oc2c1-c1nn(CC(=O)NCc3ccccc3Br)cc1CC2	·	·	-1.1%	-1.4%	·	·
O=C1C=CC(=O)N1CCCCCCN1C(=O)C=CC1=O	5.01µM*	5.7	-1.1%	-2.7%	-87.7%[10 µM]	2.2%
COc1ccc(-n2nc3c(N4CCCC(C(=O)NCc5cccc(F)c5)C4)nnc(C)c3c2C)cc1 (centres undefined)	·	·	2.6%	1.5%	·	·
CCOC(=O)COc1ccccc1C1C(C(=O)OC)=C(C)NC2=C1C(=O)c1ccccc12 (centres undefined)	·	·	-4.8%	5.8%	·	·
COc1ccc(S(=O)(=O)CCC(=O)O)cc1	2.24µM*	0.1	1.6%	-3.7%	-27.9%	0.6%
O=C1C(c2[nH]c3ccc(S(=O)(=O)O)cc3c2O)=Nc2ccc(S(=O)(=O)O)cc21	·	-37.5*	?	-11.0%	-22.3%	·
CCCCN(CCCC)S(=O)(=O)c1ccc(C(=O)Nc2nnc(CSC)o2)cc1	?	15.4	-3.2%	-1.1%	-51.3%	?
CCOC(=O)NCCOc1ccc(Oc2ccccc2)cc1	·	-1.9	-1.4%	-3.2%	·	·
Cc1cc(NO)c(C(C)C)cc1N=O	3.16µM*	-1.3	-1.1%	7.0%	-73.8%[10 µM]	-1.4%
O=C(NNc1nc(=O)c2cccnc2s1)c1ccccc1O	7.94µM*	0.0	-9.6%	-8.5%	-51.0%[10 µM]	14.1µM*
S=C(S)NCCNC(=S)S	·	·	?	-3.8%[201 µM]	·	·
c1ccc(CCNc2ccnc3cc4ccccc4cc23)cc1	?	-43.5*	-5.3%	2.3%	-260.8%	?
CCOC(=O)c1ccc(N2C(=O)C=CC2=O)cc1	22.4µM*	-3.6	1.5%	-25.4%	-95.7%	2.1%
COc1ccc(CCNC(=O)C(=O)c2c[nH]c3ccccc23)cc1	·	·	-3.6%	-0.5%	-7.9%	·
